KKLEB cytotox – reduces viability of KKLEB cystic fibrosis airway cells. AID 602141. hit rate 0.36% among 360,000. activity change (cytotoxicity), % at 5 µM. KKLEB CF airway cells viability, ATPlite luminescence, overnight; active compounds read low; cells stimulated with P. aeruginosa culture filtrate;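 active = corrected activity change at or below -50% at 5 µM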
TRPM1 prom inh – MITF TRPM1 promoter inhibition in SK-MEL-5 cells. SK-MEL-5 TRPM1 promoter luciferase, 24 h. inhibition, % at 12.5 µM. hit rate 0.83% among 330,000. AID 488899;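 active = mean inhibition across replicates of 60% or more, whatever share of single replicates reaches that level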
HIF-2a inh – blocks HIF-2a reporter activity; 786-0 RCC cells HIF-2a reporter, luciferase luminescence, overnight; inhibition, % at 18.8 µM; hit rate 0.72% among 360,000; AID 624352;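 active = inhibition of the luminescence signal of 40% or more relative to plate controls, in a single-dose primary screen at 18.75 µM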
Peg3 prom inh – Peg3 promoter activity inhibition; HeLa PEG-Prom luciferase reporter, luminescence, overnight; AID 588405; inhibition, % at 20 µM; hit rate 1.7% among 360,000;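 active = inhibition of at least 50% at 20 µM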
Shn3 inh set2 – Schnurri-3 reporter inhibition in Clone20 osteoblasts; hit rate 0.52% among 360,000; inhibition, % at 12.5 µM; Clone20 osteoblast Shn3 3'UTR firefly luciferase, 24 h;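 active = mean inhibition of at least 75% with every replicate also reaching 75%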
CF NFkB block – inhibitors of cystic fibrosis induced NF-kB. hit rate 0.86% among 360,000. inhibition, % at 5 µM. KKLEB NF-kB-GFP reporter, PAF-induced, GFP fluorescence overnight. AID 588850;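 active = at least 50% inhibition at 5 µM, scaled per plate between neutral and stimulator controls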;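 also: PAF is a Pseudomonas aeruginosa culture filtrate used as stimulus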
Mdm2-MdmX confirm – confirmation of inhibitors of human Mdm2/MdmX interaction, set 2. shares compounds with HIF-2a inh. SaOS-2 split-luciferase Mdm2/MdmX complementation, luminescence. inhibition, % at 8 µM. hit rate 99% among 740. AID 504601;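 active = mean inhibition of the luminescence signal across two replicates at or above 26 percent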
Target sequence (O15151 whole entry, looked up): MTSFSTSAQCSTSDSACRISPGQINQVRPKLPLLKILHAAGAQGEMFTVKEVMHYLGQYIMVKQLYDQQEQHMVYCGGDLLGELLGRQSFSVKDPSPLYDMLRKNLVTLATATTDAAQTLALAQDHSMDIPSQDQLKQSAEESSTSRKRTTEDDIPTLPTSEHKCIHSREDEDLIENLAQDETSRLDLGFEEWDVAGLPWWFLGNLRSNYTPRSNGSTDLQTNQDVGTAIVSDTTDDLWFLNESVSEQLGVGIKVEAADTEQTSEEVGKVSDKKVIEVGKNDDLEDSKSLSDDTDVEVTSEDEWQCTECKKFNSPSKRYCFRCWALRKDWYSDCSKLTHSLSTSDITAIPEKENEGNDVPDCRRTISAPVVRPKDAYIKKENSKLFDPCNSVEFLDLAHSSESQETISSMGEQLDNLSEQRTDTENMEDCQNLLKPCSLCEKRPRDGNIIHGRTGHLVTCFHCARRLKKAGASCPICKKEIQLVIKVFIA
Target sequence (Q00987 whole entry, looked up): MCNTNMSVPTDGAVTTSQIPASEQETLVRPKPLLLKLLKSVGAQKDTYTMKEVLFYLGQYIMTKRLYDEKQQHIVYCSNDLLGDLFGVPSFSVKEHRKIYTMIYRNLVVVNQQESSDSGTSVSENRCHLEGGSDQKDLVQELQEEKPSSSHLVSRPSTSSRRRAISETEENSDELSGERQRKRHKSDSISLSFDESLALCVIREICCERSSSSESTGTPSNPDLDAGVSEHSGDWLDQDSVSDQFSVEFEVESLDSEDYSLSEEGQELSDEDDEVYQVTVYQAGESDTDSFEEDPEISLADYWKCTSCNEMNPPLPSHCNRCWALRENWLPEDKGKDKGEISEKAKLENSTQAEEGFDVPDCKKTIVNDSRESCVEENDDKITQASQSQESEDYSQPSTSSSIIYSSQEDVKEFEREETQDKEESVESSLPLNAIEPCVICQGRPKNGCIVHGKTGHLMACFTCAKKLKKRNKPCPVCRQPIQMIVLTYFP
HIF-2a conf – HIF-2a inhibition, single concentration confirmation; shares compounds with HIF-2a inh; 786-0 RCC cells, HIF-2a luciferase reporter luminescence, overnight; inhibition, % at 18.8 µM; hit rate 56% among 1,800; AID 651580;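 active = mean inhibition across four replicates of at least 40 percent at the single tested concentration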
HIF-1a counter – counter-screen for HIF-2a inhibitors: HIF-1a inhibition in MiaPaCa-2 cells; shares compounds with HIF-2a inh; MiaPaCa-2 HIF-1a luciferase reporter, desferoxamine, overnight; inhibition, % at 18.8 µM; hit rate 72% among 1,800; AID 651589;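 active = mean inhibition of the reporter signal across four replicates at the single tested dose of 50% or more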
Large screens that a line does not name were inactive (follow-up assays come after a bar, where shown). Hits are enriched below; roughly 2.7% of the tested compounds scored in any of these assays.

O=C1C=CC(=O)N1CCNc1ncc(C(F)(F)F)cc1Cl	Peg3 prom inh 108, Shn3 inh set2 86, CF NFkB block 60 | Mdm2-MdmX confirm 103
Oc1cccc2ccc(Nc3ccccn3)nc12	KKLEB cytotox -67, TRPM1 prom inh 86, HIF-2a inh 95, Peg3 prom inh 102, CF NFkB block 60 | Mdm2-MdmX confirm 103 | HIF-2a conf 79 | HIF-1a counter 105
CCOC(=O)C1CCCCN1C(=O)CCc1c(C)nc2cc(-c3ccccc3)nn2c1C (centres undefined)	HIF-2a inh 74.9 (no result: TRPM1 prom inh) | HIF-2a conf 85.1 | HIF-1a counter 73.8
CC(C)c1ccc(C(=O)OCC(=O)NC2CCCC2)cc1	none
COc1ccc(/C=N/Nc2cc(C)nc3ccc(OC)cc23)c(OC)c1	TRPM1 prom inh 85, HIF-2a inh 92, Peg3 prom inh 107, Shn3 inh set2 96 | Mdm2-MdmX confirm 103
Cc1ccc(C(=O)O/N=C(\N)c2ccccn2)c(C)c1	TRPM1 prom inh 96, HIF-2a inh 89, Peg3 prom inh 106, Shn3 inh set2 96 | Mdm2-MdmX confirm 101
Cn1c(=O)[nH]c(=O)c2c1nc([N+](=O)[O-])n2Cc1ccccc1	KKLEB cytotox -84.7, TRPM1 prom inh 92.7, HIF-2a inh 97.5, Peg3 prom inh 116.7, Shn3 inh set2 97.8, CF NFkB block 109.1 | Mdm2-MdmX confirm 103.2
COc1cc(C(Nc2ccccn2)c2ccc3ccc(C)nc3c2O)cc(OC)c1O (centres undefined)	HIF-2a inh 94, Peg3 prom inh 102, CF NFkB block 74 | Mdm2-MdmX confirm 102
O=S(=O)(CCSc1nc2ccccc2o1)c1nc2ccccc2s1	HIF-2a inh 57, CF NFkB block 57 | HIF-2a conf 70 | HIF-1a counter 90
O=C(C[C@@H]1CC[C@H](NC(=O)Nc2ccc(F)cc2)[C@@H](CO)O1)NCc1cccc(F)c1	none (no result: KKLEB cytotox, TRPM1 prom inh, Peg3 prom inh, Shn3 inh set2, CF NFkB block)
CCS(=O)(=O)CCSc1nc2ccccc2o1	none
OCC(O)C1OC(c2ccco2)OC(CO)C1O (centres undefined)	none
CCOC(=O)N1CCN(S(=O)(=O)c2ccc(C(=O)NNc3nc4cc(C)cc(C)c4s3)cc2)CC1	none
CCCn1ncc(C(=O)NC2CCCN(Cc3ccc(Cl)cc3)C2)c1C (centres undefined)	none
CCC1CCCCN1C(=S)NC(=O)c1cccc([N+](=O)[O-])c1 (centres undefined)	none
C#CCNC(=O)c1cc2c(Br)ccc(Br)c2nc1N	none (no result: KKLEB cytotox, TRPM1 prom inh, Peg3 prom inh, Shn3 inh set2, CF NFkB block)
C=CCN1C(=O)c2ccc(C(=O)N(CC(C)C)c3c(N)n(CCCC)c(=O)[nH]c3=O)cc2C1=O	none
O=C(NNc1nc2ccccc2o1)c1ccccc1	HIF-2a inh 47 (no result: TRPM1 prom inh) | HIF-2a conf 80 | HIF-1a counter inactive
CCOc1ccc(S(N)(=O)=O)cc1-c1nc2c(C(C)(C)C)nn(C)c2c(=O)[nH]1	none
O=C(CN1C(=O)c2ccccc2S1(=O)=O)c1ccc(OC(F)F)cc1	TRPM1 prom inh 65.2, HIF-2a inh 52.0, Peg3 prom inh 56.1 | HIF-2a conf 75.0 | HIF-1a counter 64.1
CCc1ccc(C2CC(c3ccccc3)Nc3nc(N)nn32)cc1 (centres undefined)	none
CCc1nnc(SCC(=O)N2CCCC(N3CCN(c4ccccc4C)CC3)C2)o1 (centres undefined)	none
Cc1ccc(Nc2nc(N)c3ccccc3n2)cc1Cl	none
O=C1C=CC(=O)N1c1ccccc1N1C(=O)C=CC1=O	TRPM1 prom inh 94, HIF-2a inh 77, Peg3 prom inh 97, Shn3 inh set2 94, CF NFkB block 61 | HIF-2a conf 56 | HIF-1a counter inactive
COc1cccc(-c2csc(N3CCN(C(=O)Nc4ccccc4Cl)CC3)n2)c1	none
CC(C)(C)c1ccc(Oc2ccc(NC(=O)c3ccco3)cn2)cc1	HIF-2a inh 75.2 | HIF-2a conf inactive | HIF-1a counter inactive
Clc1ccc(Cn2ncc3c(N4CCCCC4)ncnc32)cc1	none (no result: Shn3 inh set2)
O[C@@H]1[C@@H](O)C=C2CCN3Cc4cc5c(cc4[C@H]1C23)OCO5 (some centres undefined)	TRPM1 prom inh 63, HIF-2a inh 51, Peg3 prom inh 63, CF NFkB block 57 | HIF-2a conf 40 | HIF-1a counter 103
CCOc1ccccc1C(=O)Nc1ccc2nc(N3CCN(c4ncccn4)CC3)cc(C)c2c1	none (no result: KKLEB cytotox, TRPM1 prom inh, HIF-2a inh, Peg3 prom inh, Shn3 inh set2, CF NFkB block) | Mdm2-MdmX confirm 98
Cc1cccc([C@@H]2[C@@H]3C(=O)N(Cc4ccccc4)C(=O)[C@@H]3[C@]3(Cc4ccccc4)C(=O)N(c4ccc(C(F)(F)F)cc4)C(=O)N23)c1	none | Mdm2-MdmX confirm 103.0
Cc1ccc(C)c(C(=O)COC(=O)c2ccc(C)c(S(=O)(=O)N3CCOCC3)c2)c1	none
CSC(=Nc1ccccc1)N=C(SCc1ccccc1)N(C)C	TRPM1 prom inh 116, HIF-2a inh 83, Peg3 prom inh 96, Shn3 inh set2 93 | HIF-2a conf 74 | HIF-1a counter 107
COc1ccc(CNC[C@@H](CCCCN(C)Cc2ccc(OC)cc2)N2C[C@H](c3ccccc3)N(CCc3ccc(Cl)c(Cl)c3)C(=O)C2=O)cc1	KKLEB cytotox -95.2, TRPM1 prom inh 96.3, HIF-2a inh 96.7, Peg3 prom inh 97.5, Shn3 inh set2 94.9, CF NFkB block 62.1 | Mdm2-MdmX confirm 103.5
O=c1ccc(=O)n(-c2ccccc2)[nH]1	none
Cc1ccc(N=Nc2cc(C)ccc2O)c(C)c1	none
O=c1[nH]c(CN2CCN(S(=O)(=O)/C=C/c3ccccc3)CC2)nc2cc(Cl)ccc12	HIF-2a inh 50.0 | HIF-2a conf inactive | HIF-1a counter 93.1
CC1CCc2c(sc3nc(C(C)(C)C)nc(N4CCN(C(=O)CCl)CC4)c23)C1 (centres undefined)	KKLEB cytotox -92.3, HIF-2a inh 42.5, Peg3 prom inh 56.2, CF NFkB block 96.6 | HIF-2a conf inactive | HIF-1a counter 105.9
O=[N+]([O-])c1ccc(NC(=S)NCCc2ccc(Cl)cc2)cc1	none | Mdm2-MdmX confirm 97
CCNC1CCC(Nc2ccnc3cc(Cl)ccc23)CC1 (centres undefined)	none
COC(=O)COc1ccc(/C=N/NC(=O)CN(c2ccccc2OC)S(=O)(=O)c2ccccc2)cc1	HIF-2a inh 57 | HIF-2a conf 74 | HIF-1a counter 57
CN(C)S(=O)(=O)c1cccc(NC(=S)N/N=C/c2cccc(O)c2)c1	none
C[C@@H]1CN([C@@H](C)CO)C(=O)c2c(c3ccccc3n2C)-c2ccccc2CO[C@H]1CN(C)S(=O)(=O)c1ccc(C(F)(F)F)cc1	none (no result: TRPM1 prom inh)
COc1ccc(C(=O)Nc2cccc3cccnc23)cc1OC	none
Cc1cccc2sc(NNC(=O)c3ccc(S(=O)(=O)N4CC(C)CC(C)C4)cc3)nc12 (centres undefined)	TRPM1 prom inh 78, HIF-2a inh 48, Peg3 prom inh 99, Shn3 inh set2 inconclusive | Mdm2-MdmX confirm 90 | HIF-2a conf inactive | HIF-1a counter 100
COC(CNC(=O)c1ccc2c(c1)ncn2-c1cccc(C)c1)OC	none

From PubChem
